Results on 18 molecules are retold here after ChEMBL document CHEMBL4513148, “CO-ADD screening of Stellenbosch University (South Africa) compounds”.

The structures appear in SMILES notation. Entries with a potency or affinity are not part of this list.

This experiment has as its system Cryptococcus neoformans. Conditions: Concentration 32 ug.mL-1; ASSAY_TEST Inhibition of Fungal Growth; detection method Resazurin; Absorption (OD600-OD570); plate type 384well; NBS; CORNING #3640. (The colour change of resazurin is a common sign of viable cells or microbes.)
As for `CCCCCCNNC(=O)CCNC(=O)[C@H](O)C(C)(C)CO`, the Inhibition came out at 3.11%.
`CC(C)(CO)[C@H](O)C(=O)NCCc1cn(C[C@H]2O[C@@H](n3ccc(N)nc3=O)[C@H](O)[C@@H]2O)nn1`: the Inhibition is recorded as -3.52%.
As to `CC(C)(CO)[C@@H](O)C(=O)NCCC(=S)NCCc1ccccc1`, the Inhibition was 0.82%.
The result for `CC(C)(CO)[C@@H](O)C(=O)N/C=C/C(=O)NCCc1ccccc1` reads -6.96%; that for `CC(C)(CN)C(O)C(=O)NCCC(=O)NCCc1ccccc1` (stereo not drawn), 42.65%.
As to `CC(CC(=O)NCCc1ccccc1)NC(=O)[C@H](O)C(C)(C)CO` (stereo partly drawn), the Inhibition is 2.32%.
As to `CC(C)(COP(=O)(O)O)[C@@H](O)C(=O)NCCC(=O)NCCc1ccccc1`, the Inhibition came to 21.44%.
Regarding `C#CCNC(=O)[C@H](O)C(C)(C)CO`, the Inhibition is -0.61%.
Consider `CC(C)(CO)[C@H](O)C(=O)NCCCc1cn(C[C@H]2O[C@@H](n3ccc(N)nc3=O)[C@H](O)[C@@H]2O)nn1`, for which the Inhibition is on record as -4.03%.
With `CC(C)(C)C(O)C(=O)NCCC(=O)NCCc1ccccc1` (stereo not drawn), the Inhibition is listed as -0.45%.
For the molecule `CC(C)(CO)[C@H](O)C(=O)NCCC(=O)OCc1cn(C[C@H]2O[C@@H](n3ccc(N)nc3=O)[C@H](O)[C@@H]2O)nn1`, the Inhibition is reported as -1.73%.
`CC(C)(CO)[C@H](O)C(=O)NCc1cn(C[C@H]2O[C@@H](n3ccc(N)nc3=O)[C@H](O)[C@@H]2O)nn1`: the Inhibition was found to be 6.11%.
On to `CCCCCCCNC(=S)CCNC(=O)[C@H](O)C(C)(C)CO`, for which the Inhibition is -3.35%.
As for `CC(C)(CO)C(O)C(=O)NCCCOP(=O)(O)OCC1OC(n2ccc(N)nc2=O)C(O)C1O` (stereo not drawn), the Inhibition is recorded as -6.1%.
On to `CCCCCCCNS(=O)(=O)CCNC(=O)[C@H](O)C(C)(C)CO`, for which the Inhibition is 2.56%.
As for `CC(C)(CO)[C@@H](O)C(=O)NCCC(=O)NNCc1ccccc1`, the figure is -4.98%; as for `CC(C)(CO)[C@H](O)C(=O)NCCC(=O)NCc1cn(C[C@H]2O[C@@H](n3ccc(N)nc3=O)[C@H](O)[C@@H]2O)nn1`, -1.6%.
Regarding `CCCCCCCNC(=O)CCNC(=O)C(O)C(C)(C)C` (stereo not drawn), the Inhibition is on record as 0.36%.

A word on the Inhibition: it is the change of the read-out against control, counted positive when it falls.
